High-throughput results deposited in PubChem by Broad Institute.
In the library only some 2.7% were active in any assay of this set; here they are far more common.
EWS-Fli block: EWS/Fli transcriptional activity inhibition. A673 NR0B1-luciferase reporter, viability-normalised. inhibition, % at 12.6 µM. 350,000 tested, 0.67% active. AID 651661;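 active means mean inhibition of at least 50% after viability correction, with every replicate also passing that limit; inconclusive means mean reaches 50% but only one of two replicates passes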;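 further: firefly luciferase signal divided by Alamar Blue viability fluorescence both relative to DMSO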
Env fusion inh: inhibitors of HIV Env-mediated cell fusion. inhibition, % at 12.3 µM. 360,000 tested, 1.1% active. HeLa-JRFL Env/CEM21 cell fusion, luciferase. AID 651610;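 active means mean replicate inhibition score of at least 50 and every replicate individually at or above 50; inconclusive means only one of the two criteria met; inactive means mean below 50 and not all replicates reaching 50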
PAX8 reporter: PAX8 transcriptional activity inhibition | RMG-I TPO-luciferase reporter, SteadyGlo, 24 h | inhibition, % at 12.6 µM | 360,000 tested, 1.2% active | AID 652154;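 active means mean replicate inhibition at least 60% with every replicate also reaching 60%; inconclusive means only one of the two criteria is met; inactive means mean below 60% and not all replicates reaching 60%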;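 further: luciferase light reporting Pax8 driven TPO promoter activity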
F508del corr: correctors of CFTR F508del function in bronchial epithelial cells. CFBE cells, YFP halide quenching; stimulated with forskolin plus potentiator P3; % fluorescence drop versus neutral controls. AID 720511. activity (quench increase), % at 7.58 µM. 350,000 tested, 0.36% active;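 active means mean added fluorescence quench of at least 8% versus neutral control, with both replicates also reaching 8%; inconclusive means only one of the mean or replicate conditions met; inactive means mean below 8% and not both replicates reaching 8%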;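 further: cells transiently co-express mutant CFTR-F508del with the halide-sensitive YFP; corrector assay measuring rescue of mutant channel to the surface after 24 h compound exposure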
PGC1a acetyl inh: lowers PGC1a acetylation signal in U2OS cells; AlphaScreen anti-acetyl-lysine; with virally co-expressed GCN5 acetyltransferase; inhibition, % at 15.6 µM; 350,000 tested, 0.17% active; AID 651687;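 active means every replicate shows inhibition of at least 40%; inconclusive means mean inhibition at least 40% but some replicate below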
GSIS activator: primary screen for activators of insulin secretion dependent on glucose, INS-1E cells, GLuc reporter luminescence. activation, % at 16.6 µM. INS-1E GLuc reporter insulin secretion, 2-3 h. AID 743287. 370,000 tested, 0.61% active;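 active means lowest replicate activation of at least 40%, so every replicate reaches that level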
Numbers stand for hits; n = inactive; u = inconclusive; x = no result shown; ! = not confirmed by another sample; [ ] = dose if it differs, or a comment.

SMILES | EWS-Fli block | Env fusion inh | PAX8 reporter | F508del corr | PGC1a acetyl inh | GSIS activator
COC(=O)c1ccccc1NC1=C/C(=N\S(=O)(=O)c2cccs2)c2ccccc2C1=O | n | n | n | n | n | x
CC(C)NC(=O)N(C)C[C@@H]1Oc2ccc(NC(=O)C3CC3)cc2CC(=O)N([C@@H](C)CO)C[C@@H]1C | n | 59.1[16.7 µM] | n | n | n | n
CCCNC(=O)C[C@@H]1CC[C@@H]2[C@@H](COc3ccc(NC(=O)c4ccc(C(F)(F)F)cc4)cc3C(=O)N2C)O1 | n | x | n | n | n | n
CCCNC(=O)Nc1ccc2c(c1)OC[C@H](C)N(CCC)C[C@@H](C)[C@@H](OC)CN(C)C2=O | n | n | n | n | n | n
CO[C@@H]1CN(C)C(=O)c2cc(NC(=O)c3ccc(F)cc3)ccc2OC[C@@H](C)N(C(=O)CN(C)C)C[C@H]1C | n | n | n | n | n | n
COc1ccc(S(=O)(=O)N(C)C[C@@H]2Oc3ncc(/C=C/c4ccccc4)cc3C(=O)N([C@H](C)CO)C[C@@H]2C)cc1 | n | 55![16.7 µM] | n | n | n | n
COc1ccc(Nc2ccnc3ccccc23)cc1 | x | x | x | x | 51 | x
C[C@@H]1CCCCO[C@H](CN(C)S(=O)(=O)c2ccc(Cl)cc2)[C@H](C)CN([C@@H](C)CO)C(=O)c2cc(NS(=O)(=O)c3ccc(Cl)cc3)ccc2O1 | n | n | 74 | n | n | n
COc1cccc(NC(=O)Nc2nc(-c3ccc(OC)c(OC)c3)cs2)c1 | 65 | n | 104 | n | x | n
CCOC(=O)[C@@H]1[C@H]2COc3ccc(Br)cc3[C@@H]2N2C(=O)N(c3ccc(C(F)(F)F)cc3)C(=O)[C@@]12C | n | 66.2 | n | n | x | n
C[C@@H]1CN([C@@H](C)CO)C(=O)c2cc(NC(=O)Cn3cnnn3)ccc2O[C@@H]1CN(C)C | n | x | n | n | n | n
CCOc1cc(C2C3=C(CCCC3=O)OC3=C2C(=O)CCC3)cc([N+](=O)[O-])c1O | n | n | n | n | n | 58
CO[C@H]1CN(C)C(=O)c2ccc(NC(=O)C3CC3)cc2OC[C@H](C)N(C(=O)c2ccccc2)C[C@H]1C | n | x | n | n | n | n
CC1C/C(=C/c2cccs2)C(=O)/C(=C/c2cccs2)C1 (configuration not stated) | n | x | 71.6 | n | x | n
O=C(c1ccncc1)N1C[C@@H]2[C@H](c3ccccc31)[C@@H](CO)N2C(=O)Nc1ccc(F)cc1 | n | x | n | n | n | n
N#C[C@H]1[C@H](c2ccc(C3=CCCCC3)cc2)[C@@H](CO)N1C(=O)NC1CCCCC1 | n | n | n | 10 | n | n
COc1ccc(/C=N/NC(=O)CCn2c3ccccc3c3ccccc32)cc1OC | n | n | n | x | x | 54.3
C[C@H](CO)N1C[C@H](C)[C@H](CN(C)CC2CC2)Oc2ccc(NC(=O)Nc3ccc(F)cc3)cc2CC1=O | n | u | n | n | n | x
C[C@H](CO)N1C[C@H](C)[C@@H](CN(C)Cc2ccc3c(c2)OCO3)OCCCC[C@H](C)Oc2ccc(NS(=O)(=O)c3cn(C)cn3)cc2C1=O | n | n | n | n | n | n
Cc1ccc(-n2c(O)c(C=NC3CCS(=O)(=O)C3)c3ccccc3c2=O)c(C)c1 (configuration not stated) | n | n | n | n | 56.9 | x
CC(=O)Nc1cccc(-c2ccnc3c2CC(C)(C(=O)Nc2cccc(Oc4ccccc4)c2)O3)c1 (configuration not stated) | n | n | 64 | n | n | n
COC(=O)CCn1nnc(-c2cccs2)n1 | x | n | x | x | n | x
CCOC(=O)c1c(NC(=O)CSc2nnc(CNc3ccc(Cl)cc3)o2)sc(C)c1C | x | 65 | x | x | n | x
COc1ccc(S(=O)(=O)N(C)C[C@H]2Oc3ncc(/C=C/c4ccccc4)cc3C(=O)N([C@@H](C)CO)C[C@@H]2C)cc1 | n | n | n | n | n | n
CC(=O)N1CC2(C1)[C@H](c1ccccc1)[C@@H](CO)N2CC1CCOCC1 | n | x | n | n | n | n
SMILES | EWS-Fli block | Env fusion inh | PAX8 reporter | F508del corr | PGC1a acetyl inh | GSIS activator
C[C@H](CO)N1C[C@H](C)[C@H](CN(C)S(=O)(=O)c2ccccc2F)Oc2ncc(/C=C/c3ccccc3)cc2C1=O | n | 71[16.7 µM] | n | n | n | n
C[C@@H]1CN([C@@H](C)CO)S(=O)(=O)c2ccc(Br)cc2O[C@@H]1CN(C)S(=O)(=O)c1ccc(F)cc1 | n | n | n | n | n | n
O=C(c1cccc(OCc2ccccc2)c1)N1CCOCC1 | n | n | n | n | n | n
C[C@H](CO)N1C[C@H](C)[C@H](CN(C)S(=O)(=O)c2ccccc2)OCCCC[C@H](C)Oc2ccc(NS(C)(=O)=O)cc2C1=O | n | n | n | n | n | n
COc1cc(OC)c2c(-c3cccc(-c4sccc4C(C)=O)c3)cc(=O)oc2c1 | 55.8 | n | 84.4 | 9.7 | n | n
c1ccc(Cn2nnc3ccccc32)cc1 | n | n | n | n | n | n
CC(C)(C)[C@H](N)C(=O)N[C@H]1CCC2C3CC=C4C[C@@H](O)CC[C@]4(C)C3CC[C@@]21C (some centres not stated) | 55.6 | n | 95.1 | n | n | 202.5
C[C@H](CO)N1C[C@H](C)[C@H](CN(C)C(=O)Nc2ccccc2)Oc2ccc(NC(=O)Nc3ccc4c(c3)OCO4)cc2CC1=O | n | n | n | n | n | n
Cn1cnc(S(=O)(=O)N[C@@H]2C=C[C@H](CC(=O)NCC3CCCCC3)O[C@H]2CO)c1 | n | n | n | n | n | n
O=C(Nc1cccc(S(=O)(=O)Nc2ccc(Cl)cc2)c1)c1ccc(Cl)nc1 | n | 56 | n | n | x | n
COC(=O)[C@H](Cc1ccccc1)NC(=O)Cn1cnc(C(=O)Nc2ccc(C)c(C)c2)n1 | n | 69.2 | n | n | n | n
Cc1ccc(S(=O)(=O)N2C[C@@H]3N[C@H](C2)C3c2ccc(/C=C/c3ccccc3)cc2)cc1 (some centres not stated) | n | x | n | n | n | 502!
OCCCNc1nc(-c2ccc(Cl)cc2)nc2ccccc12 | n | n | n | n | x | 58
C[C@H](CO)N1C[C@H](C)[C@H](CN(C)CC2CC2)Oc2c(NS(C)(=O)=O)cccc2C1=O | n | n | n | n | n | n
CC(=O)N1CCN(c2ccccc2NC(=O)COc2ccc(Cl)cc2Cl)CC1 | x | x | x | x | n | x
O=C(NCc1ccco1)c1ccc(Cn2c(=O)c3ccccc3n(Cc3cccc(Cl)c3)c2=O)cc1 | x | 89 | x | x | n | x
CC(C)C[C@H]1COCc2cn(nn2)CC[C@H](Cc2cccc(Cl)c2)C(=O)N1 | x | x | x | x | x | n
CCCCCCn1c(N)c(C#N)c2ccc([N+](=O)[O-])cc2c1=O | n | n | n | n | n | n
CCCCCCCCNc1ncnc2ccccc12 | x | x | x | x | n | x
OC[C@H]1[C@H](c2ccc(C#CC3CCCC3)cc2)[C@@H]2CN(CCC(F)(F)F)CCCCN12 | n | x | n | n | n | n
Cc1noc(C)c1S(=O)(=O)N(C)C[C@@H]1Oc2ccc(NC(=O)Cc3ccccc3)cc2CC(=O)N([C@H](C)CO)C[C@@H]1C | n | 65[16.7 µM] | n | n | n | n
O=[N+]([O-])c1ccccc1S(=O)(=O)Nc1ccc(-c2ccc3nncn3n2)cc1 | n | n | x | n | x | 49
C[C@H]1CN([C@@H](C)CO)C(=O)c2cc(NC(=O)CCN3CCOCC3)ccc2O[C@H]1CN(C)Cc1ccc(Oc2ccccc2)cc1 | n | x | x | n | n | n
COc1ccccc1S(=O)(=O)n1cc(Cc2ccccc2)c(N)n1 | x | 79 | x | x | n | x
